Assay results: PubChem BioAssay AID540276 (National Center for Advancing Translational Sciences (NCATS), 2011)
Among all 300,000 compounds or so, about 5,400 (1.8%) were called active. Inconclusive results (about 28%) are left out. The call rests on the fitted dose curve; tested in HEK293 cells. What follows is part of a selection rich in actives, with near analogues and random picks from the rest. Entries that show only a call come without a potency.

Test: qHTS for inhibitors of binding or entry into cells for Marburg Virus
Details: Marburg virus pseudotyped entry inhibition, cell reporter; series mostly up to 37.8 µM
Potency means the concentration at half of the fitted maximal effect.

SMILES	Potency
N/C(=N\OC(=O)Nc1ccc(Cl)c(Cl)c1)c1ncc(C(F)(F)F)cc1Cl	inactive
Cc1nnc(SCC(=O)N2CCc3ccccc3C2)s1	inactive
Cc1ccc(S(=O)(=O)NCC(=O)NNC(=O)c2ccc(Br)cc2)cc1C	inactive
CSc1ccc(S(=O)(=O)N2CCC(C(=O)NCc3ccncc3)CC2)cc1	inactive
Cc1noc(C)c1CSCC(=O)N(CCC(C)C)c1c(N)n(Cc2ccccc2)c(=O)[nH]c1=O	inactive
CC(=O)N1CCOc2ccc(S(=O)(=O)N3CCC(C(=O)Nc4ccccc4F)CC3)cc21	inactive
COc1ccc(CCNC(=O)CCc2ccccc2O)cc1OC	inactive
COc1ccc(CCN(C)CCN2C(=O)c3ccccc3C2=O)cc1OC	inactive
Fc1ccc2[nH]c3c(N4CCSCC4)ncnc3c2c1	10 µM (active)
Cc1ccc(C(=O)Nc2ccc3c(c2)OCCO3)cc1S(=O)(=O)N1CCOCC1	inactive
Cc1ccc(C)c(NC(=O)C(c2ccccc2)N2CCN(CC(=O)NC3CC3)CC2)c1 (stereo not drawn)	inactive
CC(=O)Nc1ccc(S(=O)(=O)Nc2ccc(N3CCOCC3)c(F)c2)cc1	inactive
CCOC(=O)c1ccc(NC(=O)CSc2ncccn2)cc1	inactive
COc1ccc(NC(=O)CN2C(=O)C(c3ccccc3)=NC23CCCCCC3)cc1OC	inactive
O=C(O)[C@@H]1CCCN1c1ncnc2sc3c(c12)CCC3	inactive
C/C=C/c1ccc(OCC(=O)OCC(=O)Nc2c(C)nn(-c3ccccc3)c2C)c(OC)c1	inactive
O=C(Cc1ccc(Br)cc1)N1CCN(c2ccccn2)CC1	inactive
C=CCOc1ccc(C(=O)Nc2ccccc2C(=O)N2CCCC2)cc1	inactive
O=C(COC(=O)c1ccccc1C(=O)N1CCN(c2ccccc2)CC1)NCc1ccccc1	inactive
COc1ccc(C(=O)Nc2ccnn2C2CCN(Cc3ccncc3)CC2)cc1	inactive
CCOc1ccc(-n2c(O)c(/C=N/Nc3nnc(C)c(=O)[nH]3)c3ccccc3c2=O)cc1	inactive
CC(C)(C)NCc1cc(Br)ccc1OC1CCCC1	23.1 µM (active)
CCOC(=O)C1=C(CN2CCc3ccccc32)NC(=O)NC1c1ccc(Cl)cc1 (stereo not drawn)	16.4 µM (active)
COC(=O)c1ccc(C(=O)NC2CC(C)(C)Cc3c2cnn3-c2ccc(F)cc2)nc1 (stereo not drawn)	inactive
COC(=O)c1ccc(CNC(=O)c2ccc3oc(C(C)C)nc3c2)cc1	inactive
CC(NC(=O)c1ccccc1)C(=O)OCC(=O)Nc1cccc(S(=O)(=O)N2CCCC2)c1 (stereo not drawn)	inactive
Cc1cccc(NC(=O)/C=C/c2ccc3c(c2)OCO3)n1	6.51 µM (active)

SMILES	Potency
CC(Oc1ccc(Br)cc1)C(=O)NCC(c1ccco1)N1CCCCC1 (stereo not drawn)	inactive
COc1ccc(Cc2nnc(N/N=C/c3ccccc3O)[nH]c2=O)cc1OC	3.66 µM (active)
Cc1ccc(Nc2cc(C)nc3c(C)ccc([N+](=O)[O-])c23)cc1	11.2 µM (active)
O=C1NCC(c2ccccc2)(c2ccccc2)C(=O)N1	inactive
CCCCN1C2CCC1CC(OC(c1ccc(F)cc1)c1ccc(F)cc1)C2 (stereo not drawn)	3.55 µM (active)
CC(=O)Nc1ccc(Nc2ncnc3c2nnn3Cc2ccccc2Cl)cc1	inactive
Cc1cc(Cl)ccc1OCC(=O)N(Cc1ccc(N(C)C)cc1)C1CCS(=O)(=O)C1 (stereo not drawn)	inactive
Nc1nc(Nc2ccccc2)nc(NCCO)c1[N+](=O)[O-]	inactive
O=C(CN(CC1CCCO1)C(=O)CNS(=O)(=O)c1ccc(Cl)cc1)NCc1ccccc1 (stereo not drawn)	inactive
O=C(NCC(=O)N1CCN(c2ccccc2F)CC1)c1cccs1	inactive
COc1ccc(C(=O)CSc2nnc(-c3ccco3)o2)cc1	inactive
CCOc1ccccc1-c1nc(CN2CCC(C(=O)N3CCOCC3)CC2)c(C)o1	inactive
COc1ccc(C(=O)Nc2ccccc2C(=O)N/N=C/c2ccc(O)c(OC)c2)cc1	0.398 µM (active)
CC(=O)c1ccc(S(=O)(=O)N(C)CCCC(=O)N(C)Cc2ccccc2F)cc1	inactive
Cc1cccc2cc(CN(Cc3nnnn3Cc3ccccc3)C3CCCC3)c(=O)[nH]c12	16.4 µM (active)
COc1cccc([C@@H]2Oc3ccc(OC)cc3C(=O)[C@@H]2OC(=O)Nc2cc(OC)c(OC)c(OC)c2)c1	inactive
Cc1ccc(-c2nn(-c3ccc(F)cc3)cc2C(=O)NCC(c2cccs2)N2CCOCC2)cc1 (stereo not drawn)	inactive
CCOc1cccc(-c2nnc(SCC(=O)NC3CC3)n2C)c1	inactive
COc1ccc(CN2CCN(C(=O)CCC(=O)Nc3nnc(C(C)C)s3)CC2)cc1F	inactive
O=C(c1ccccc1)C(O)(CN1CCCCC1)c1ccccc1 (stereo not drawn)	inactive
COc1ccc(N2CCN(CCNC(=O)Nc3cc(Cl)ccc3Cl)CC2)cc1	inactive
O=C(O)c1ccc(S(=O)(=O)c2ccccc2)s1	inactive
CCOc1ccc(CCNC(=O)COC(=O)C2CCN(S(=O)(=O)c3ccccc3)CC2)cc1OCC	inactive
COc1ccc(Cn2nnc3c(=O)[nH]c(C4CCN(C(=O)c5ccccc5Cl)CC4)nc32)cc1	inactive
CC(NCc1nc2ccccc2n1C)C12CC3CC(CC(C3)C1)C2 (stereo not drawn)	11.2 µM (active)
O=C1C(=O)N(CCN2CCOCC2)[C@@H](c2ccccn2)/C1=C(/O)c1ccc(F)cc1	inactive
